Test results: PubChem BioAssay AID588849 (Broad Institute, 2011)
Results with a measured potency or affinity are listed apart. The source made the active and inactive calls. The rule behind the calls is not given here.

What follows are compounds tested against CAAX prenyl protease 2 (Homo sapiens) (UniProt Q9Y256) (assay: inhibition of Ras-converting CAAX protease Rce1 – biochemical, yeast membranes, quenched-peptide fluorescence, cherry-pick, dose response (AID 588849)). Details: yeast membrane fractions expressing human Rce1, quenched-peptide fluorescence, 4 h; series mostly up to 10 µM.
Sequence of CAAX prenyl protease 2 (Homo sapiens) (Q9Y256 whole entry, looked up): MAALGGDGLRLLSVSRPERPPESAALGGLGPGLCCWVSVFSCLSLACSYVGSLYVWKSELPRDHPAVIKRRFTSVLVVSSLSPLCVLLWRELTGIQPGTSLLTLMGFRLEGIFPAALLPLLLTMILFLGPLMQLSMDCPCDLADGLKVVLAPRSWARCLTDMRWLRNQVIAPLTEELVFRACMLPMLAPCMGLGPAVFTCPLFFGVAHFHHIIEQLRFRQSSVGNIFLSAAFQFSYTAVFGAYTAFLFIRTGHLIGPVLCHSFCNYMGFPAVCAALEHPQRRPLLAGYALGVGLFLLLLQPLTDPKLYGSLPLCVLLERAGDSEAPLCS

outcome, inactive:
Cc1cccc(N2C(=O)c3cccc4c(N5CCCCC5)c([N+](=O)[O-])cc(c34)C2=O)c1C
Cc1ccc(NS(=O)(=O)c2ccc(NC(=O)N3CCCCC3)cc2)cc1
COC(C/C=C\C(=O)[C@H](C)OCc1ccccc1)OC
COc1ccc(OC)c(/C=N/c2c(-c3ccc(O)c(OC)c3)nc3ccccn23)c1
COc1ccc2[nH]c(C(=O)NCCCn3ccnc3)cc2c1
